Laboratory results reported in ChEMBL document CHEMBL4513141, “CO-ADD screening of NIH (USA) - Clinical Collection” (2021).
Results with a measured potency or affinity are listed apart.

What follows are compounds tested on Staphylococcus aureus. Details: Concentration 20 uM; ASSAY_TEST Inhibition of Bacterial Growth; detection method Absorption (OD600); MEDIA CAMHB; plate type 384well; NBS; CORNING #3640; time 18 hr.

Row | SMILES | Inhibition
1 | Nc1ccc(S(=O)(=O)c2ccc(N)cc2)cc1 [DAPSONE] | -0.58%
2 | Nc1ccc(O)c(C(=O)O)c1 [MESALAMINE] | -19.58%
3 | C#C[C@]1(O)CC[C@H]2[C@@H]3CCc4cc(O)ccc4[C@H]3CC[C@@]21C [ETHINYL ESTRADIOL] | 1.21%
4 | CCOC(=O)[C@H](CCc1ccccc1)N[C@@H](C)C(=O)N1[C@H](C(=O)O)C[C@@H]2CCC[C@@H]21 | 17.44%
5 | CS(=O)(=O)OCCCCOS(C)(=O)=O [BUSULFAN] | 14.7%
6 | CC1CCN(CCCC(=O)c2ccc(F)cc2)CC1.Cl | 4.4%
7 | CC(=O)NS(=O)(=O)c1ccc(N)cc1 [SULFACETAMIDE] | 13.64%
8 | CNCC[C@@H](Oc1ccccc1C)c1ccccc1.Cl [ATOMOXETINE HYDROCHLORIDE] | -21.69%
9 | Cl.O=C1[C@H]2CCCC[C@H]2C(=O)N1CCCCN1CCN(c2nsc3ccccc23)CC1 | 14.1%
10 | COc1ccnc(C[S+]([O-])c2nc3cc(OC(F)F)ccc3[n-]2)c1OC.O.[Na+] (stereo not drawn) [PANTOPRAZOLE SODIUM] | 15.25%
11 | Nc1ccn([C@@H]2CS[C@H](CO)O2)c(=O)n1 [LAMIVUDINE] | 9.88%
12 | Cc1c(C(=O)NN2CCCCC2)nn(-c2ccc(Cl)cc2Cl)c1-c1ccc(I)cc1 | 8.26%
13 | CC(COc1ccccc1)NC(C)C(O)c1ccc(O)cc1.Cl (stereo not drawn) [ISOXSUPRINE HYDROCHLORIDE] | 10.12%
14 | Cc1[nH]c(=O)c(C#N)cc1-c1ccncc1 [MILRINONE] | 14.68%
15 | CCCc1nc2c(C)cc(-c3nc4ccccc4n3C)cc2n1Cc1ccc(-c2ccccc2C(=O)O)cc1 | 33.03%
16 | CC(=O)O[C@]1(C(C)=O)CC[C@H]2[C@@H]3C[C@H](C)C4=CC(=O)CC[C@]4(C)[C@H]3CC[C@@]21C [MEDROXYPROGESTERONE ACETATE] | 10.39%
17 | Cl.O=C(c1ccc(OCCN2CCCCC2)cc1)c1c(-c2ccc(O)cc2)sc2cc(O)ccc12 [RALOXIFENE HYDROCHLORIDE] | 16.87%

Row | SMILES | Inhibition
18 | CCN(Cc1ccncc1)C(=O)C(CO)c1ccccc1 (stereo not drawn) [TROPICAMIDE] | 7.97%
19 | COC(=O)C1=C(C)NC(C)=C(C(=O)OCC(C)C)C1c1ccccc1[N+](=O)[O-] (stereo not drawn) [NISOLDIPINE] | 10.19%
20 | CC(=O)O[C@@]12CO[C@@H]1C[C@H](O)[C@@]1(C)C(=O)[C@H](O)C3=C(C)[C@@H](OC(=O)[C@H](O)[C@@H](NC(=O)OC(C)(C)C)c4ccccc4)C[C@](O)([C@@H](OC(=O)c4ccccc4)[C@H]21)C3(C)C | 10.2%
21 | CCCC1O[C@@H]2C[C@H]3[C@@H]4CCC5=CC(=O)C=C[C@]5(C)[C@H]4[C@@H](O)C[C@]3(C)[C@]2(C(=O)CO)O1 (stereo partly drawn) [BUDESONIDE] | 6.99%
22 | Cc1cccc(CCN2CCC(C(=O)c3ccc(NS(C)(=O)=O)cc3)CC2)n1.Cl.Cl | 15.03%
23 | CC(=O)OCC(=O)C12OC3(CCCC3)OC1CC1C3CCC4=CC(=O)C=CC4(C)C3(F)C(O)CC12C (stereo not drawn) | 19.97%
24 | CCN(CC)C(=O)[C@]1(c2ccccc2)C[C@@H]1CN.Cl [1R,2S-MILNACIPRAN HYDROCHLORIDE] | 5.25%
25 | COc1ccccc1N1CCN(CC(O)COc2cccc3ccccc23)CC1 (stereo not drawn) [NAFTOPIDIL] | 4.28%
26 | CCC(CO)NCCNC(CC)CO (stereo not drawn) | 8.81%
27 | Nc1ccn([C@H]2CC[C@@H](CO)O2)c(=O)n1 [ZALCITABINE] | 4.24%
28 | OCc1cc(C(O)CNCCCCCCOCCCCc2ccccc2)ccc1O (stereo not drawn) [SALMETEROL] | 15.16%
29 | NS(=O)(=O)c1cc2c(cc1Cl)NCNS2(=O)=O [HYDROCHLOROTHIAZIDE] | 6.38%
30 | CC(=O)CCCCn1cnc2c1c(=O)n(C)c(=O)n2C [LOMIFYLLINE] | 12.49%
31 | CN(C)CCOC(C)(c1ccccc1)c1ccccn1.O=C(O)CCC(=O)O (stereo not drawn) [DOXYLAMINE SUCCINATE] | 2.51%
32 | CC(C)(C)NCC(O)COc1cccc2c1CC(O)C(O)C2 (stereo not drawn) [NADOLOL] | 16.27%
33 | CN1CCN(CCCN2c3ccccc3Sc3ccc(C(F)(F)F)cc32)CC1.Cl.Cl [TRIFLUOPERAZINE HYDROCHLORIDE] | 19.71%
